NCOA3 inh: human NCOA3 inhibition. Q9Y6Q9. AID 588352. 360,000 tested, 0.17% active. inhibition, % at 3.6 µM. HEK293 GAL4-SRC3 luciferase reporter, luminescence;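 active means inhibition above a per-campaign cutoff, the mean of all compounds plus 3 SD, cut at about 60% in these data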;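 further: 0% = DMSO-treated cells and 100% = gossypol-treated cells at 36 µM; higher means less SRC3-driven luciferase light from the GAL4 reporter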
GalR3 antag: antagonists of human GalR3. HEK293 GalR3-CNG cAMP membrane potential fluorescence; galR3 body fused to GalR1 C-terminus. inhibition, % at 3 µM. 360,000 tested, 0.44% active;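 active means inhibition above the screen-wide average plus 3 SD, cut at about 13% in these data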;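 further: forskolin and galanin both at EC90 stimulate the cells; cAMP rise reported by CNG channel membrane potential dye signal; 0% = forskolin plus galanin with DMSO and 100% = forskolin alone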
NCOA1 inh: human NCOA1 inhibition; Q15788; HEK293 GAL4-SRC1 luciferase reporter, luminescence; inhibition, % at 3.6 µM; 360,000 tested, 0.12% active;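 active means inhibition above the campaign mean plus 3 SD, with each screening campaign given its own cutoff, cut at about 60% in these data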;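 further: 0% = DMSO treated cells and 100% = gossypol at 36 µM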
LRH-1 inv ag: suppresses constitutive activity of human LRH-1. O00482. HEK293T StAR-luciferase reporter, LRH-1 transfected, 24 h. inhibition, % at 3.6 µM. 360,000 tested, 0.13% active;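 active means inhibition above the mean inhibition of all tested compounds plus 3 SD, cut at about 73% in these data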;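 further: 0% = DMSO wells and 100% = reporter-only cells lacking LRH-1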
NCOA2 inhibitor: human SRC2 (NCOA2) inhibition; HEK293 GAL4-SRC2 luciferase reporter, luminescence; inhibition, % at 9 µM; Q15596; 370,000 tested, 0.17% active; AID 651957;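 active means inhibition above the mean inhibition of all tested compounds plus 3 SD, set per campaign, cut at about 52% in these data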;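 further: 0% = DMSO treated cells and 100% = cells given Gossypol at 36 µM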
NR2F2 inh: blocks human COUP-TFII nuclear receptor; P24468; HEK293T NGFI-A luciferase reporter, luminescence; inhibition, % at 8.6 µM; 370,000 tested, 0.7% active; AID 686940;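 active means inhibition above a per-plate cutoff, mean inhibition of test wells between control levels plus 3 SD, cut at about 38% in these data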;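 further: cells cotransfected with COUP-TFII expression vector driving the NGFI-A reporter; 0% = median of COUP-TF2 test wells and 100% = reporter-only cells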
VP16 Luc counter: counter-screen for COUP-TFII antagonists: inhibitors of VP16; shares compounds with NR2F2 inh; HEK293 Gal4-VP16 luciferase reporter, luminescence; inhibition, % at 8.5 µM; 2,500 tested, 25% active; AID 687007; in the data active means inhibition above about 13%
NR2F2 inh conf: COUP-TFII (NR2F2) inhibition, confirmation assay; shares compounds with NR2F2 inh; HEK293 NGFI-A luciferase reporter, luminescence; inhibition, % at 8.5 µM; 2,500 tested, 45% active; AID 687008;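 active means mean inhibition over three repeats above a set limit taken from the earlier primary screen, cut at about 38% in these data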;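 further: 100% = cells given the luciferase reporter alone without the COUP-TF2 vector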
* marks the source's active call; other numbers are inactive results; · = no result shown. Hits are enriched below; roughly 1.1% of the tested compounds scored in any of these assays.

SMILES	NCOA3 inh	GalR3 antag	NCOA1 inh	LRH-1 inv ag	NCOA2 inhibitor	NR2F2 inh	VP16 Luc counter	NR2F2 inh conf
COCCC1CCCCN1C(=O)c1cc(COc2ccc(-n3cncn3)cc2)on1 (configuration not stated)	28	-4	12	31	23	44*	1	41*
COc1ccc(C(=O)O[C@@H]2CCC[C@@]3(C(=O)N(Cc4ccccc4)c4ccccc43)[C@H]2NC(=O)CCc2ccccc2)cc1OC	·	·	·	·	18	9	·	·
OC[C@@H]1CN(Cc2ccc(-c3ccccc3)cc2)C[C@H](n2cnc3c(NCc4ccncc4)ncnc32)O1	8	-2	25	3	26	59*	-4	39*
CCC(=O)N1CCc2cc(Br)c(S(=O)(=O)NCCCN(CC)Cc3ccccc3)cc21	·	·	·	·	-16	11	·	·
COCc1ccc(C(=O)N2CCC(CCC(=O)Nc3cccc(C)c3)CC2)s1	5	-4	15	11	41	40*	30*	14
O=C(Nc1ccc(CN2CCS(=O)(=O)CC2)cc1)c1ccc(C(F)(F)F)cc1	13	-1	15	17	15	50*	13	32
COc1ccc2[nH]c3c(NCCC4=CCCCC4)ncnc3c2c1	-46	-7	-51	-79	-33	54*	-137	21
CCN(CCNC(=O)[C@H]1C=C(OC)C(=O)C[C@H](c2ccccc2)[C@H]1C)C(C)=O	·	·	·	·	4	-10	·	·
O=S1(=O)C=CCN1Cc1cn(Cc2ccccc2)nn1	·	·	·	·	4	1	·	·
COc1cc(CNc2ncnc3c2ncn3[C@H]2CN(Cc3ccc(-c4ccccc4)cc3)C[C@@H](CO)O2)cc(OC)c1OC	13	-10	12	33	10	59*	4	48*
Cc1cc(/C=C2\Sc3ccccc3N2C)cc(C)[n+]1CC1CCCO1 (configuration not stated)	48	-5	43	62	-1	49*	12	62*
N#Cc1c(F)cccc1NCc1cccnc1	-10	-10	-24	0	-12	-11	·	·
O=C(Nc1ccc2cn[nH]c2c1)c1c(Cl)cccc1Cl	6	0	-1	7	21	-7	·	·
COc1cc(-c2coc3c(C(=O)NCc4ccc(N(C)C)cc4)cccc23)ccc1O	-6	-3	-1	22	-20	-6	·	·
COc1ccc(-c2noc(C3CCCN(C(=O)Nc4cc(C)cc(C)c4)C3)n2)cc1 (configuration not stated)	·	·	·	·	-27	-12	·	·
COc1ccc(-n2c(-c3ccccc3)nnc2-c2ccc(Cl)cc2)cc1	-15	-5	-1	5	-31	-1	·	·
CCN(c1ccc(NC(=O)c2ccc(N3CCCC3=O)cc2)cc1)C(C)C	23	-3	4	24	27	49*	-9	18
CC(C)OC(=O)C1=CNCC(C)(C)c2c1[nH]c1cc(F)ccc21	·	·	·	·	·	-3	·	·
CN1C(=O)N(C)N(Cc2ccccc2)C(=O)N1Cc1ccccc1	·	-7	·	·	-15	15	·	·
OCCNCCOc1ccccc1-c1ccccc1	0	-9	-27	-15	-28	10	·	·
CC(=O)Nc1cc(NC(C)=O)cc(C(=O)OCC(=O)c2ccc3c(c2)NC(=O)CO3)c1	-2	-6	-3	-2	-18	1	·	·
N#Cc1c(NCc2ccccc2)ccnc1NCc1cccnc1	28	-4	5	23	28	44*	2	42*
O=C(Nc1ccccn1)c1ccc(Cl)c(S(=O)(=O)N2CCc3ccccc32)c1	-29	-5	2	-27	33	45*	-3	22
COc1ccc(-n2c(C)cc(C(=O)CSc3ccc(NC(C)=O)cc3)c2C)cc1	-13	-1	-26	-7	-5	-16	·	·
CC(C)Oc1cccc(-c2n[nH]c(=S)n2N=Cc2cccc([N+](=O)[O-])c2)c1	·	·	·	·	-7	-14	·	·
SMILES	NCOA3 inh	GalR3 antag	NCOA1 inh	LRH-1 inv ag	NCOA2 inhibitor	NR2F2 inh	VP16 Luc counter	NR2F2 inh conf
O=S(=O)(/C=C/C=C/S(=O)(=O)c1ccccc1)c1ccccc1	-92	5	-191	28	50	51*	49*	72*
COc1ccccc1N1CCN(C(=O)c2cc3c(C)nc4ccccc4c3o2)CC1	11	-2	-8	6	17	42*	-4	12
Cc1noc(C)c1CSCC(=O)N1CCN(c2ccc([N+](=O)[O-])cc2)CC1	13	-5	5	30	19	38*	2	26
CCCC(=O)N1CCCC(c2cc(C(=O)Nc3ccccc3)no2)C1 (configuration not stated)	30	-5	28	29	22	44*	-67	34
Nc1ccc(-c2cc3ccccc3oc2=O)cc1	65*	-11	42	56	85*	88*	81*	80*
O=S(=O)(CC1NCc2cc(F)ccc21)NCCc1ccccc1 (configuration not stated)	·	·	·	·	-6	8	·	·
CCc1c(C)nc2ncnn2c1NCCc1ccc(OC)c(OC)c1	-29	-7	-1	13	-9	23	·	·
CC(C)(C)c1ccc(-c2cc(-c3ccccc3O)[nH]n2)cc1	32	-4	28	15	14	37*	2	51*
CC1CCc2nc(NC(=O)CSc3nc4ccccc4o3)sc2C1 (configuration not stated)	48	-7	29	47	20	43*	31*	68*
O=C(/C=C/Nc1ccccc1Br)c1ccccn1	59	-3	43	42	81*	68*	61*	80*
CN1C(=O)c2cc(NC(=O)Nc3ccccc3)ccc2OC[C@H]2O[C@@H](CC(=O)NC3CCC3)CC[C@@H]21	·	·	·	·	-6	-2	·	·
COC(=O)c1ccc2nc(Nc3nc4ccc(F)cc4s3)sc2c1	33	-4	26	1	7	52*	-10	58*
COc1ccc(CCNc2nc(C)nc3c2oc2ccccc23)cc1OC	13	-3	13	11	5	40*	0	27
CC(=O)c1ccc(S(=O)(=O)N2CCN(CCOc3ccc(Br)cc3)CC2)cc1	20	-6	28	36	27	63*	9	50*

Screening results: PubChem, The Scripps Research Institute Molecular Screening Center
